Source: PubChem
hgDAF-12 ag: agonists of H. glycines DAF-12 nuclear receptor. HEK293 GAL4-hgDAF12 UAS-luciferase reporter, agonist luminescence; normalized to butyrate control. activation, % at 6.8 µM. 370,000 tested, 1.8% active;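 active means activation above a cutoff set at the mean of all screened compounds plus 3 SD, cut at about 10% in these data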;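 further: 0% = DMSO wells and 100% = sodium butyrate wells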
ssDAF-12 act: activates DAF-12 receptor from parasite S. stercoralis; HEK293 ssDAF-12/GRIP1 lit1-tk-luc reporter, luminescence; % of 3 µM dafachronic acid response; activation, % at 6.8 µM; 370,000 tested, 1% active; AID 652126;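 active means activation above the mean over all tested compounds plus 3 SD, cut at about 0.9% in these data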;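 further: 0% = DMSO-only wells and 100% = 3 µM delta7-dafachronic acid wells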
DAX1 inh-1: inhibitors of DAX1 repression of SF-1 activated StAR promoter; HEK293T StAR-luciferase reporter, SF-1/DAX-1 repression relief; inhibition, % at 6.8 µM; 370,000 tested, 1.1% active; AID 652010;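 active means inhibition above the mean over all tested compounds plus 3 SD, cut at about 3.6% in these data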;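 further: 0% = DAX-1 cells with DMSO and 100% = cells lacking DAX-1 with DMSO; higher inhibition means more luminescence from relief of DAX-1 repression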
DAX1 inh-2: inhibits human nuclear receptor DAX1. HEK293 Gal4-DAX1 luciferase reporter, luminescence. inhibition, % at 6.75 µM. 340,000 tested, 0.99% active;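 active means inhibition above the mean over all tested compounds plus 3 SD, cut at about 4.2% in these data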;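 further: 0% = DAX1-transfected cells with DMSO and 100% = empty-vector control cells with DMSO; inhibition shows as a rise in luminescence from relieved DAX1 repression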
Target sequence (P51843 207-470 limits assumed): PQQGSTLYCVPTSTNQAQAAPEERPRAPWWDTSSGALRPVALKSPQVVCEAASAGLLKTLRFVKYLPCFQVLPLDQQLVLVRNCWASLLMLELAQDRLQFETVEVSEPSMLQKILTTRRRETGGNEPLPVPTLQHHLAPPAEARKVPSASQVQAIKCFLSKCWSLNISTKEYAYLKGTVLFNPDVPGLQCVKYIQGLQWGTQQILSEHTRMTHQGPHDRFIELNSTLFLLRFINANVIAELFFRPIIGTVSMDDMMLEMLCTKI
hcDAF-12 act: H. contortus DAF-12 activation, primary screen; activation, % at 6.8 µM; 370,000 tested, 1.4% active; HEK293 hcDAF-12 lit1-tk-luc reporter, luminescence; 0% DMSO, 100% Δ7-dafachronic acid; AID 652067;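 active means activation above the mean of all tested compounds plus 3 SD, cut at about 5.5% in these data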;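 further: 100% = response to 3 µM Δ7-dafachronic acid high control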
* marks the source's active call; other numbers are inactive results. In the library only some 4.1% were active in any assay of this set; here they are far more common.

`O=C(Cn1nnc(-c2ccncc2)n1)Nc1ccc(F)cc1F` gave hgDAF-12 ag -2, ssDAF-12 act -1, DAX1 inh-1 -2 and hcDAF-12 act -2.
Cc1cccc(C(=O)N/N=C/c2coc3ccccc3c2=O)c1 was read as hgDAF-12 ag 1, ssDAF-12 act 0, DAX1 inh-1 1, DAX1 inh-2 0 and hcDAF-12 act 1.
CC(=O)Nc1nc(-c2ccc3c(c2)OCO3)cs1 was read as hgDAF-12 ag 12*, ssDAF-12 act 0, DAX1 inh-1 2, DAX1 inh-2 1 and hcDAF-12 act 3.
CCC(CC)(CC(=O)Nc1cccc(/C=C/c2nc(C3CCC3)cs2)c1)C(=O)O was read as hgDAF-12 ag 1, ssDAF-12 act -1, DAX1 inh-1 1 and hcDAF-12 act 0.
Screening Cc1cccnc1NC(=S)NCCc1ccccc1 returned hgDAF-12 ag 12*, ssDAF-12 act 1, DAX1 inh-1 1, DAX1 inh-2 2 and hcDAF-12 act 1.
`CCCCOCCCNC(=O)C[C@H]1C[C@@]2(C(=O)OC)C(=C[C@H](C(C)(C)C)O[C@@H]2C)N(Cc2ccccc2)C1=O` gave hgDAF-12 ag 1, ssDAF-12 act -1, DAX1 inh-1 -1 and hcDAF-12 act 0.
For COc1ccccc1-c1noc(-c2cc(OC)c(OC)c(OC)c2)n1 the results were hgDAF-12 ag -1, ssDAF-12 act -1, DAX1 inh-1 0, DAX1 inh-2 1 and hcDAF-12 act -2.
For COc1cc2c(cc1NC(=O)c1ccco1)CCCC2 the results were hgDAF-12 ag 7, ssDAF-12 act 0, DAX1 inh-1 1, DAX1 inh-2 2 and hcDAF-12 act 5.7*.
For CCOC(=O)c1cnc(SC)nc1N the results were hgDAF-12 ag 1, ssDAF-12 act -1, DAX1 inh-1 0, DAX1 inh-2 0 and hcDAF-12 act -1.
CCOc1ccc(-c2ccc(SCC(=O)Nc3nnc(CC)s3)nn2)cc1 was read as hgDAF-12 ag 13*, ssDAF-12 act 0, DAX1 inh-1 3.7*, DAX1 inh-2 3 and hcDAF-12 act 2.
Screening Cc1sc2nc(CSC(C)C(=O)Nc3ccccn3)[nH]c(=O)c2c1C (centres undefined) returned hgDAF-12 ag 4, ssDAF-12 act -1, DAX1 inh-1 4.0*, DAX1 inh-2 0 and hcDAF-12 act 2.
`Oc1ccccc1C=NN=CC=Cc1ccccc1` gave hgDAF-12 ag 3, ssDAF-12 act -1, DAX1 inh-1 0, DAX1 inh-2 4 and hcDAF-12 act 1.
COc1ccc(/C=C2\SC(=O)N(CC(=O)NN3CCN(C)CC3)C2=O)cc1OC was read as hgDAF-12 ag -1, ssDAF-12 act -1, DAX1 inh-1 0, DAX1 inh-2 4.7* and hcDAF-12 act 0.
O=C(NCC1CC1(Cl)Cl)Nc1ccc(Cl)c(Cl)c1 (centres undefined) was read as hgDAF-12 ag 11*, ssDAF-12 act 0, DAX1 inh-1 0, DAX1 inh-2 1 and hcDAF-12 act -1.
COc1ccc(C(=O)N[C@H](C(=O)NCCCSc2ccccc2)C(C)C)cc1 was read as hgDAF-12 ag 2, ssDAF-12 act -1, DAX1 inh-1 0, DAX1 inh-2 7.8* and hcDAF-12 act -2.
For CC(=O)C1=C(O)C(=O)N(CCc2c[nH]c3ccccc23)C1c1cccc(O)c1 (centres undefined) the results were hgDAF-12 ag 0, ssDAF-12 act 0, DAX1 inh-1 0, DAX1 inh-2 -1 and hcDAF-12 act 5.7*.
For Cc1csc(NC(=O)c2cccc(C)c2C)n1 the results were hgDAF-12 ag 6, ssDAF-12 act 0, DAX1 inh-1 0, DAX1 inh-2 1 and hcDAF-12 act 1.
Screening COc1cccc(-c2ccc(C#N)c(SCC(=O)NCCc3ccccc3)n2)c1 returned hgDAF-12 ag 0, ssDAF-12 act 1.0*, DAX1 inh-1 0, DAX1 inh-2 1 and hcDAF-12 act -1.
Screening N#Cc1ccc(-c2nc3c4ccccc4ccn3c2Cc2cccc(Cl)c2)cc1 returned hgDAF-12 ag 11*, ssDAF-12 act -1, DAX1 inh-1 0 and hcDAF-12 act 3.
`O=C(Cc1ccc2c(c1)CCCC2)Nc1ccc2ccccc2c1` gave hgDAF-12 ag 4, ssDAF-12 act 1, DAX1 inh-1 2, DAX1 inh-2 0 and hcDAF-12 act 5.7*.
`O=C(c1cc(COc2cccc3cnccc23)on1)N1CCCC(CCCO)C1` (centres undefined) gave hgDAF-12 ag -8, ssDAF-12 act -2, DAX1 inh-1 -9, DAX1 inh-2 -2 and hcDAF-12 act -5.
COC(=O)[C@]12CCCCC=C1N(Cc1ccc(OC)cc1)C(=O)[C@@H]2CC(=O)NCc1ccccc1 was read as hgDAF-12 ag -2, ssDAF-12 act -2, DAX1 inh-1 -1 and hcDAF-12 act -2.
For COc1cc(CNCc2ccc(OC)cc2OC)cc(OC)c1 the results were hgDAF-12 ag -2, ssDAF-12 act -2, DAX1 inh-1 0, DAX1 inh-2 -3 and hcDAF-12 act -4.
For COc1ccc(-c2nnc(SCC(=O)NC3CC3)o2)c(OC)c1 the results were hgDAF-12 ag 2, ssDAF-12 act -1, DAX1 inh-1 4.3*, DAX1 inh-2 -1 and hcDAF-12 act 1.
For O=C(CSc1ccccc1)Nc1cc(S(=O)(=O)N2CCOCC2)ccc1N1CCOCC1 the results were hgDAF-12 ag 4, ssDAF-12 act -1, DAX1 inh-1 0, DAX1 inh-2 4.3* and hcDAF-12 act 1.
For COc1ccccc1C(=O)COC(=O)CSC(C)C(=O)Nc1cc(C)on1 (centres undefined) the results were hgDAF-12 ag 1, ssDAF-12 act -1, DAX1 inh-1 -1, DAX1 inh-2 -1 and hcDAF-12 act 0.
Cc1ccc(-c2nnc(-c3cc(C)on3)o2)cc1 was read as hgDAF-12 ag 12*, ssDAF-12 act 0, DAX1 inh-1 2, DAX1 inh-2 4 and hcDAF-12 act 3.
`Cc1cccc(N/C=C/c2onc(C)c2[N+](=O)[O-])c1` gave hgDAF-12 ag 8, ssDAF-12 act 1, DAX1 inh-1 2, DAX1 inh-2 2 and hcDAF-12 act 4.
Screening CN1OC[C@@H]2CN[C@H](c3ccc(-c4cc5ccccc5o4)cc3)C[C@@H]21 returned DAX1 inh-2 -5.
`Cc1cc(C(C)(C)C)cc(C)c1S(=O)(=O)N1CC(=O)Nc2ccccc21` gave hgDAF-12 ag -2, ssDAF-12 act -2, DAX1 inh-1 0, DAX1 inh-2 0 and hcDAF-12 act -3.
For O=C(Nc1c(-c2ccccc2)nc2ncccn12)c1ccc(F)cc1 the results were hgDAF-12 ag 1, ssDAF-12 act -1, DAX1 inh-1 -1 and hcDAF-12 act 1.
Screening CCCc1cc(=O)[nH]c(N/N=C/C=C\c2ccccc2)n1 returned hgDAF-12 ag 1, ssDAF-12 act -2, DAX1 inh-1 0, DAX1 inh-2 4.9* and hcDAF-12 act -1.
For CSc1cnn(CCC#N)c(=O)n1 the results were hgDAF-12 ag 7, ssDAF-12 act 1.2*, DAX1 inh-1 0 and hcDAF-12 act 6.0*.
